Bioassay records: PubChem, Broad Institute
BL2 CD40 inh = CD40 pathway inhibition in BL2 cells. BL2 NF-kB luciferase reporter, CD40L-induced, 4 h. inhibition, % at 10 µM. 83,000 compounds, 0.94% hits;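 active means mean inhibition of at least 50% with a set share of replicates also reaching that level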;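 further: 0% = neutral control wells and 100% = IKK inhibitor VII at 50 µM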
An asterisk follows results filed as active; + = active, no number; [ ] = remark or other dose. Only a selection was taken, and hits are over-represented in it overall.

SMILES	BL2 CD40 inh
C[C@@H]1CN(C)C(=O)c2cc(N(C)C)ccc2O[C@@H]1CN(C)C(=O)OC(C)(C)C	-0.8
CC1(C)CC(Nc2ccc(Nc3ccccc3)cc2)CC(C)(C)N1	100.1*
CCC(=O)N1[C@@H]2c3ccc(-c4ccccc4)c(=O)n3C[C@H]1[C@H](CO)[C@H]2C(=O)N1CCc2ccccc2C1	-5.2[25 µM]
Cc1cc(=O)oc2cc(OC(C)C(=O)N3CCOCC3)c(Cl)cc12 (stereo not given)	0.7
CC(C)NC(=O)N1[C@H](CO)[C@H](c2ccc(C#CC3CCCC3)cc2)[C@@H]1C#N	-20.4
Cc1ccc(CC(=O)Nc2ncc([N+](=O)[O-])s2)cc1	-47.2
C(=Cc1c[nH]c2ccccc12)c1nccc2ccccc12	61.6*
O=C([C@H]1[C@H](CO)[C@H]2Cn3c(ccc(C4=CCCCC4)c3=O)[C@@H]1N2Cc1nccs1)N1CCCCC1	0.0[25 µM]
O=C(COC(=O)Cc1ccc(F)cc1)NC1CCCCCC1	13.7
OC(c1cc(-c2cccc(Cl)c2)nc2ccccc12)C1CCCCN1 (stereo not given)	65.0*
Cc1ccc(-c2ccc(C3[C@@H]4CN(Cc5cccc(F)c5)C[C@H]3N4)cc2)cc1 (stereo not given in full)	61.9*
CN1CCN(C(=O)C[C@@H]2CC[C@H]3[C@@H](COC[C@@H](O)CN3C(=O)Nc3ccc4c(c3)OCO4)O2)CC1	+[25 µM]
CCOc1ncccc1C(=O)OCC(=O)Nc1ccc(Cl)cn1	15.2
CNC[C@@H]1Oc2ccc(NS(C)(=O)=O)cc2C(=O)N(C)C[C@H]1C	9.7
CN(C)C(=O)c1cccc(-c2ccc(C3[C@@H]4CN(C(=O)c5ccccn5)C[C@H]3N4)cc2)c1 (stereo not given in full)	-7.0
CC(C)C(=O)Nc1ccc2c(c1)C(=O)N(C)[C@@H]1CC[C@@H](CC(=O)NCCc3ccccc3)O[C@@H]1CO2	-2.5[25 µM]
CC=Cc1ccc2n(c1=O)C[C@H]1[C@H](CO)[C@@H](C(=O)NCC(F)(F)F)[C@@H]2N1C(=O)C1CCCCC1 (mixture of isomers)	-4.5
COc1ccccc1NC(=O)N(C)C[C@H]1OCc2ccccc2-c2c(n(C)c3ccccc23)C(=O)N([C@@H](C)CO)C[C@H]1C	0.8
O=C(O)C[C@@H]1C=C[C@H](NC(=O)Nc2cc(F)ccc2F)[C@@H](CO)O1	4.9[25 µM]
C[C@@H]1CN([C@@H](C)CO)C(=O)Cc2cc(NC(=O)Cc3cn(C)c4ccccc34)ccc2O[C@H]1CN(C)Cc1ccc(C(F)(F)F)cc1	66.0*[25 µM]
CNC(=O)C1OC(n2cnc3c(NCc4cccc(I)c4)ncnc32)C(O)C1O (stereo not given)	-5.3[25 µM]
CO[C@@H]1CN(C)C(=O)c2ccc(NC(C)=O)cc2OC[C@H](C)N(C(=O)c2cnccn2)C[C@H]1C	0.7[25 µM]
COc1ccccc1NC(=O)N1C[C@H]2[C@@H](c3ccccc31)[C@@H](CO)N2C(=O)C1CC1	10.2
N#C[C@H]1[C@@H](c2ccc(C#CC3CCCCC3)cc2)[C@@H](CO)N1C(=O)Nc1ccc(F)cc1	61.9*[25 µM]
O=C(Nc1ccc(N2CCOCC2)cc1)c1cn2ccccc2n1	57.1*
SMILES	BL2 CD40 inh
O=C(CCCc1ccccc1)NCCC1=CCCCC1	-59.7
COc1ccc2c3c([nH]c2c1)[C@@H](CO)N(C(=O)C1CCOCC1)CC31CCN(Cc2cccc(F)c2)CC1	-1.0[25 µM]
COc1ccc(C#Cc2ccc3c(c2)O[C@H](CN(C)C(=O)CN2CCOCC2)[C@H](C)CN([C@@H](C)CO)S3(=O)=O)cc1	-9.0[25 µM]
CN1CCN(C(=O)C[C@H]2CC[C@@H]3[C@H](COC[C@@H](O)CN3C(=O)Nc3ccc4c(c3)OCO4)O2)CC1	-0.7[25 µM]
Nc1ccc(Sc2nnnn2-c2ccccc2)c(Cl)c1	3.7
CC1(C)CC(NS(=O)(=O)c2cccc3ccccc23)CC(C)(C)N1	5.7
O=C1N[C@@H](c2ccccc2)COCc2cn(nn2)CC[C@@H]1Cc1ccccc1	3.8
CC1(C)[C@H]2CC[C@]1(C)[C@@H](OC(=O)C[N+]1(C)CCOCC1)C2	-0.3
CC(=O)Nc1nccc(-c2cc(-c3ccccc3)no2)n1	-89.7
C[C@H](CO)N1C[C@H](C)[C@@H](CN(C)Cc2ccc(Cl)c(Cl)c2)Oc2ccc(NS(=O)(=O)c3ccc(Cl)cc3)cc2CC1=O	14.4
C[C@@H]1CN([C@@H](C)CO)C(=O)c2cc(NC(=O)Cc3cn(C)c4ccccc34)ccc2O[C@H]1CN(C)C(=O)Nc1ccccc1	-21.8
O=C(Nc1ccc(C(F)(F)F)cc1)Nc1ccc2c(c1)[C@H]1C[C@@H](CC(=O)N3CCc4ccccc4C3)O[C@@H](CO)[C@H]1O2	65.3*[25 µM]
CCCNC(=O)N1C[C@H]2[C@@H](c3ccccc31)[C@H](CO)N2CC1CCCCC1	0.8
O=C(C1CCCCC1)N1CC[C@@H]2[C@H](CO)Nc3ccc(Br)cc3[C@@H]21	-16.2
